The panel holds about 79,000 compounds, 15% with a hit somewhere; the sample as a whole holds those more often. Values without a mark were called inactive. Calls of active or inactive are those of the source. Rule as the data show it: active = growth inhibition above about 70%; inactive = the rest. Where a SMILES comes first, the peptide text is derived from it. The star is where a group is joined. Fmoc = O=C(OCC1c2ccccc2-c2ccccc21)*; Boc = CC(C)(C)OC(=O)*
Assays:
[1] = NCI Yeast Anticancer Drug Screen. Data for the rad50 strain (AID 155);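 also: 0% = growth of vehicle-only cultures of the same strain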; conditions: S. cerevisiae rad50 strain growth inhibition, stronger effect = higher value
In short: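 Cells are treated with compound, grown, and their growth is then scored against vehicle-only cultures of the same repair-deficient yeast strain.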

[2] = NCI Yeast Anticancer Drug Screen. Data for the mec2-1 strain (AID 157); conditions: S. cerevisiae mec2-1 strain, stronger effect = higher value
In short: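 Growth inhibition is read against vehicle-treated controls after compound exposure of the mec2-1 yeast strain, which is defective in DNA damage repair or cell cycle control.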

[3] = NCI Yeast Anticancer Drug Screen. Data for the sgs1 mgt1 strain (AID 161);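 also: 0% = growth of cultures given vehicle only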; conditions: S. cerevisiae sgs1 mgt1 strain, stronger effect = higher value
In short: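 Yeast cells carrying a defined DNA-repair defect were exposed to test compounds. Growth inhibition was measured relative to vehicle-treated controls.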

[4] = NCI Yeast Anticancer Drug Screen. Data for the cln2 rad14 strain (AID 165);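 also: 0% = growth equal to vehicle treated cultures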; conditions: S. cerevisiae cln2 rad14 strain, stronger effect = higher value
In short: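 Growth inhibition, relative to vehicle-treated controls, is the read-out. The test organism is a yeast strain with defined genetic alterations, cln2 rad14.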

[5] = NCI Yeast Anticancer Drug Screen. Data for the bub3 strain (AID 167); conditions: S. cerevisiae bub3 mutant strain, stronger effect = higher value
In short: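 Part of a panel of yeast mutants defective in DNA damage repair or cell cycle regulation. Each strain is grown with compound, and inhibition is calculated relative to solvent-treated cultures.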

[6] = NCI Yeast Anticancer Drug Screen. Data for the mlh1 rad18 strain (AID 175); conditions: S. cerevisiae mlh1 rad18 strain growth inhibition, stronger effect = higher value
In short: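 Cells of a genetically altered yeast strain, deficient in DNA damage repair, were treated with compound. Their growth was then compared with that of vehicle-treated cultures to give inhibition.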

[7] = at 5.0 µM (retest, dose inferred, filed as 0.5)
[8] = at 50.0 µM (retest, dose inferred, filed as 5.0)

Compound | growth inhibition [1, 7] | growth inhibition [1, 8] | growth inhibition ([1]; at 50.0 µM) | growth inhibition [2, 7] | growth inhibition [2, 8] | growth inhibition ([2]; at 50.0 µM) | growth inhibition [3, 7] | growth inhibition [3, 8] | growth inhibition ([3]; at 50.0 µM) | growth inhibition [4, 7] | growth inhibition [4, 8] | growth inhibition ([4]; at 50.0 µM) | growth inhibition [5, 7] | growth inhibition [5, 8] | growth inhibition ([5]; at 50.0 µM) | growth inhibition [6, 7] | growth inhibition [6, 8] | growth inhibition ([6]; at 50.0 µM)
O=[N+]([O-])c1ccc(CN2CCN(c3nccs3)CC2)cc1 | 5% | 22% | 76.8% (active) | -3% | 11% | 51% | 1% | 61% | 77.8% (active) | -1% | 29% | 34.5% | -1% | 38% | 66.6% | 3% | 46% | 66.2%
COc1ccc2c(c1)nc1cc(Cl)ccc1[n+]2C | 8% | 97% (active) | 82.2% (active) | 2% | 95% (active) | 52.5% | -5% | 97% (active) | 74.1% (active) | 0% | 97% (active) | 64.4% | 9% | 93% (active) | 86.3% (active) | 5% | 97% (active) | 85.3% (active)
C=CC(=O)N1C/C(=C\c2ccc(F)cc2)C(=O)/C(=C/c2ccc(F)cc2)C1 | 21% | 75% (active) | 52% | 14% | 77% (active) | 26.1% | 14% | 88% (active) | 90.2% (active) | 19% | 81% (active) | 78.5% (active) | 21% | 94% (active) | 88.6% (active) | 18% | 91% (active) | 88.1% (active)
CCCCCCCCCCCC[S+](C)C | 31% | 52% | 44.9% | 23% | 80% (active) | 78.3% (active) | 36% | 83% (active) | 89.5% (active) | 17% | 26% | 41% | 41% | 74% (active) | 90.2% (active) | 30% | 76% (active) | 6.8%
CCCCC(=O)OC1=C(Br)C(=O)c2ccccc2C1=O | 20% | 98% (active) | 96.3% (active) | 24% | 100% (active) | 63% | 10% | 96% (active) | 81.1% (active) | 3% | 88% (active) | -11.8% | 14% | 97% (active) | 13.8% | 37% | 98% (active) | 75.3% (active)
CCOc1ccccc1C(=O)OCc1ccccc1 | -7% | 8% | 10.1% | -9% | 4% | 0.65% | -1% | 19% | 18.9% | 23% | -22% | 15.2% | 4% | -20% | 6.2% | -19% | 21% | 1.55%
O=C(O)CSc1cc2c3ccccc3sc2c2ccccc12 | 16% | 96% (active) | 96.3% (active) | 14% | 97% (active) | 97.8% (active) | 11% | 97% (active) | 98.5% (active) | 4% | 96% (active) | 93.8% (active) | 8% | 94% (active) | 79.7% (active) | 12% | 97% (active) | 98.1% (active)
CC(C)(C)OC(=O)NCCCCC(NC(=O)OCC1c2ccccc2-c2ccccc21)C(=O)N1CCCC1C(=O)NCC(N)=O (stereo not drawn) (Fmoc-Lys(Boc)-Pro-Gly-NH2; configuration not given here) | 10% | 98% (active) | 86.8% (active) | 13% | 95% (active) | 94.4% (active) | 5% | 89% (active) | 90.3% (active) | 10% | 91% (active) | 82.8% (active) | -10% | 97% (active) | 93.1% (active) | 19% | 97% (active) | 93.3% (active)
CCOC(=O)c1nc(SC)sc1NC(=O)c1ccccc1Cl | 1% | 1% | 19.4% | -5% | -5% | -15.6% | 4% | 4% | 77.8% (active) | -13% | -13% | 27.8% | -14% | -14% | 30.4% | -5% | -5% | -8.2%
CCc1n[nH]c(CC)c1CCCCCCOc1ccc(OC)cc1Cl | -8% | 60% | 83.8% (active) | -15% | 77% (active) | 92.4% (active) | -3% | 73% (active) | 92.2% (active) | -28% | 76% (active) | 89.7% (active) | -8% | 83% (active) | 89.2% (active) | -11% | 73% (active) | 93.7% (active)
CC(C)C1=CC2=CC(=O)C3C(C)(C)CCCC3(C)C2=C(O)C1=O (configuration not stated) | 90% (active) | 88% (active) | 87.8% (active) | 99% (active) | 94% (active) | 89.8% (active) | 98% (active) | 94% (active) | 90% (active) | 24% | 86% (active) | 85.5% (active) | 49% | 93% (active) | 87.4% (active) | 96% (active) | 90% (active) | 87.5% (active)
O=c1ccc2ccc(Cl)cc2[nH]1 | -9% | 1% | -27.9% | -5% | 16% | -5.9% | -5% | -8% | 8.05% | 17% | 17% | 50% | 4% | 1% | -10.3% | 9% | 20% | 4.8%
COC(=O)N/N=C(/CC1(O)C(=O)Nc2ccccc21)c1ccc(Cl)cc1Cl (configuration not stated) | 21% | 97% (active) | 97.5% (active) | 10% | 97% (active) | 98.5% (active) | 32% | 97% (active) | 98.2% (active) | 12% | 97% (active) | 92.3% (active) | 8% | 97% (active) | 96.8% (active) | 19% | 94% (active) | 97.8% (active)
COc1cccc2nc3c(C(=O)NCCN(C)C)cccc3cc12 | 60% | 94% (active) | 81.7% (active) | 15% | 43% | 15.9% | 24% | 56% | 10.4% | 15% | 49% | -7.1% | 22% | 47% | -50.6% | 24% | 65% | 0.05%
O=C(Nc1cccc(C(F)(F)F)c1)C(Cl)=C(Cl)Cl | 12% | 99% (active) | 98.5% (active) | -1% | 98% (active) | 98.8% (active) | 0% | 98% (active) | 98.5% (active) | -8% | 99% (active) | 97.8% (active) | 0% | 98% (active) | 98.5% (active) | -2% | 99% (active) | 98.7% (active)
CC(=O)[O-].O=C(N/N=C/c1ccccc1[O-])c1ccccc1.[Zn+2] | -3% | 61% | -2.05% | 6% | 89% (active) | 14.6% | 1% | 86% (active) | 55.8% | -5% | 32% | -16.9% | -10% | 70% (active) | 0.3% | 9% | 91% (active) | 32%
CCCCCCCCCCN(CCCCCCCCCC)C(=O)COc1c2cc(C(C)(C)C)cc1Cc1cc(C(C)(C)C)cc(c1OCC(=O)N(CCCCCCCCCC)CCCCCCCCCC)Cc1cc(C(C)(C)C)cc(c1OCC(=O)N(CCCCCCCCCC)CCCCCCCCCC)Cc1cc(C(C)(C)C)cc(c1OCC(=O)N(CCCCCCCCCC)CCCCCCCCCC)C2 | 98% (active) | 92% (active) | 85.8% (active) | 98% (active) | 95% (active) | 89.3% (active) | 99% (active) | 95% (active) | 89% (active) | 98% (active) | 94% (active) | 87.3% (active) | 99% (active) | 94% (active) | 87.8% (active) | 97% (active) | 92% (active) | 84.8% (active)
CC1=C(C(=O)Nc2cccc(Cl)c2)C(c2ccccc2F)C(C(=O)Nc2cccc(Cl)c2)=C(C)N1 | 44% | 44% | 71.3% (active) | 49% | 49% | 81.8% (active) | 37% | 37% | 86.2% (active) | 36% | 36% | 85.1% (active) | 56% | 56% | 86.8% (active) | 62% | 62% | 87.7% (active)
c1ccc2c(c1)oc1cc3c(cc12)CCCN3 | 18% | 97% (active) | 91.7% (active) | 19% | 98% (active) | 10.3% | 7% | 98% (active) | 74.7% (active) | 3% | 97% (active) | 4.4% | 19% | 98% (active) | 77.7% (active) | 18% | 98% (active) | 43.5%

— PubChem BioAssay (NCI)
